Source: PubChem
NPR1 activator: GC-A (human) enzyme activation; HEK293 GC-A cells, cGMP TR-FRET, EC30 ANP; 0% at EC30 ANP, 100% saturating ANP; 370,000 compounds, 0.14% hits; activation, % at 10 µM; AID 1671463; in the data active = activation above about 40%
proKLK7 act: activates the human kallikrein-7 zymogen. P49862. purified proKLK7, EDANS-DABCYL substrate fluorescence; 100% is mature enzyme control, 0% vehicle. activation, % at 7 µM. 370,000 compounds, 0.9% hits. AID 652039;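 active = activation above the mean of all tested compounds plus 3 SD, computed per campaign excluding outliers beyond control limits, cut at about 13% in these data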
Target sequence (P49862 whole entry, looked up): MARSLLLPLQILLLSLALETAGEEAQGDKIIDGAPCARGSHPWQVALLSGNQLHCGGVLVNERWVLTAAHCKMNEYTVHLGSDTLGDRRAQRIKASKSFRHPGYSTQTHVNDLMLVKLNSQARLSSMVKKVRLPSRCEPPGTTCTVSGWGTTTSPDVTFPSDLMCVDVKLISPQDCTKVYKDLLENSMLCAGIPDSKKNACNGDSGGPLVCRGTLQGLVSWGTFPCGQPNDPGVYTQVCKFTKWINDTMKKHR
GC-B act: GC-B (human) receptor activation | AID 1920062 | 370,000 compounds, 0.11% hits | activation, % at 10 µM | HEK293-GC-B cells, CNP EC30, cGMP TR-FRET; 0% at EC30 CNP, 100% saturating CNP;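 active = activation at 10 µM reaching about 35% in either raw or pattern-adjusted values, limit read from the data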
HIF act: HIF pathway transcriptional activation; U2OS HRE-luciferase reporter, luminescence; normalized: DMSO 0%, desferrioxamine 100%; 300,000 compounds, 0.32% hits; activation, % at 7.5 µM (by protocol); AID 1910;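 active = mean activation of at least 10% of the iron chelator positive control signal, with at least half of replicates also reaching 10%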
KLK7 act conf: proKLK7 activation, confirmation | shares compounds with proKLK7 act | purified proKLK7, EDANS-DABCYL substrate fluorescence; scaled: vehicle 0, mature enzyme 100 | activation, % at 7 µM | 3,200 compounds, 68% hits | AID 686949;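 active = activation, as change over the incubation, above the mean of all tested compounds plus 3 SD, cut at about 13% in these data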
EDANS-DABCYL int: counter-screen for kallikrein-7 activators: EDANS-DABCYL optical interference; AID 686952; activation, % at 7 µM; shares compounds with proKLK7 act; EDANS-DABCYL substrate fluorescence interference, no enzyme, 4 h; solvent 0%, active enzyme control 100%; 3,200 compounds, 80% hits;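 active = activation above the all-compound mean plus 3 SD, ignoring values outside control-based bounds, cut at about 4.8% in these data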;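 also: value is the 4 h activation minus the activation read at time zero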
K7 EDANS ctr: optically interferes with EDANS-DABCYL fluorescence, kallikrein-7 activator counter-screen; EC50, µM; AID 720493; 250 compounds, 20% hits; shares compounds with proKLK7 act; EDANS-DABCYL peptide fluorescence interference, no enzyme;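 active = compounds that raise the fluorescence signal in this interference counterscreen, with EC50 at or below 10 µM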;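 also: intact quenched peptide substrate alone read at 355 nm excitation and 520 nm emission; signal is fluorescence gain from T0 to T4 after four hours at room temperature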
* hit, by the source's call; nt = no result shown; ! = not confirmed by another sample. The list is not random: actives were taken first. Their share in the collection is about 1.3%.

SMILES	NPR1 activator	proKLK7 act	GC-B act	HIF act	KLK7 act conf	EDANS-DABCYL int	others
Cc1cccc(NC(=O)c2cccc3c2-c2ccccc2C3=O)c1C	0.0	-0.3	9.0	nt	nt	nt
CCCCCCCCN1C(=O)[C@@H](CC(=O)N2CCCCC2)C[C@@]2(C(=O)OC)C1=C[C@H](COCc1ccccc1)O[C@@H]2C	-4.2	0.7	5.5	nt	nt	nt
O=C(Nc1ccccc1C(=O)Nc1ccccc1C(=O)NCc1ccco1)c1ccco1	4.0	19.8*	1.7	-0.1	-103.5	-119.2
Cc1cccc(C(=O)N(Cc2cccs2)C2CCS(=O)(=O)C2)c1 (stereo not given)	-7.8	0.2	-6.1	nt	nt	nt
O=C(NCC1CCCO1)c1cc(-c2ccco2)nc2ccccc12 (stereo not given)	9.3	59.1*	7.4	0.2	66.5*	67.8*
Nc1ccc2nc(-c3ccc(N)c(Cl)c3)[nH]c2c1	-5.5	77.3*	-11.1	0.7	67.6*	71.7*
c1csc(C2Nc3ccccc3-c3nc4ccccc4n32)c1 (stereo not given)	11.2	89.7*	11.4	3.0	29.8*	27.3*
CCN(CC(=O)NC(C)(C)C)C(=O)CN1c2cccc3cccc(c23)S1(=O)=O	1.8	14.7*	-2.5	-0.7	-0.3	1.8
COC(=O)Cc1c(C)c2ccc(OC(=O)c3ccccc3)cc2oc1=O	-11.7	422.5*	-4.0	0.5	631.5*	511.5*
COc1ccc(Oc2c(Cl)cnn(C3c4ccccc4-c4ccccc43)c2=O)cc1	-3.4	-0.1	-6.5	nt	nt	nt
CCCCOc1ccc2c(c1)/C(=C(\C(Cl)=C(Cl)Cl)[N+](=O)[O-])N2	4.3	-3.8	-3.1	-0.6	nt	nt
CS(=O)(=O)Nc1ccccc1C(=O)OCC(=O)NCc1cccs1	-3.8	5.2	3.7	nt	nt	nt
Cc1ccc(-c2cc(C(=O)NCC3(N(C)C)CCCCC3)c3ccccc3n2)o1	2.3	72.5*	-2.7	nt	20.7*	46.2*
Cc1nc2nc(-c3ccc(Cl)cc3)cn2nc1C	6.7	53.1*	-2.1	-1.9	74.9*	78.8*
C=CCN(C)CC#Cc1ccc(F)cc1	3.7	0.6	-5.8	nt	nt	nt
CC1(C)Cc2ccccc2C(CSc2ccccc2C(=O)O)=N1	0.5	-0.5	0.8	-0.5	nt	nt
CC[C@]12c3[nH]c4cc(-c5ccco5)ccc4c3CCN1C(=O)[C@@H](CC(=O)NCCCOC)C[C@@H]2C(=O)N1CCN(C(=O)C2CC2)CC1	1.0	88.8*	5.2	nt	80.7*	94.3*
CC(C)[C@@H](CO)N(Cc1cn(Cc2ccccc2)nn1)S(=O)(=O)c1ccccc1Br	2.5	0.4	5.0	nt	nt	nt
Cc1nc2[nH]c(=O)c3c(n2n1)NC1=C(C(=O)CC(C)(C)C1)C3c1ccccc1 (stereo not given)	-1.9	46.7*	2.3	-0.2	8.1	10.6*
Cc1ccc(Cn2c(=S)[nH]c3ccc(N4CCOCC4)cc3c2=O)o1	12.1	45.1*	8.3	1.5	100.6*	104.9*
CCS(=O)(=O)CCSc1nc2c(cc1C#N)CCCC2	1.1	0.0	-4.0	0.4	nt	nt
Cc1ccc(CN2CCCCC(NC(=O)c3cccc(C(F)(F)F)c3)C2=O)cc1 (stereo not given)	-0.3	-0.3	-3.0	nt	nt	nt
CCn1nc(NC(=O)C(C)C)c2cc3cccc(C)c3nc21	-6.2	62.4*	-11.9	-0.4	-7.5	-6.5
CC(=O)c1ccc(-c2ccc(C(=O)N3CCC(C(N)=O)CC3)o2)cc1	3.0	24.2*	-9.0	1.2	26.6*	28.9*
Cc1[nH]n(-c2ccccc2)c(=O)c1C=Nc1cnc2ccccc2c1	1.1	46.2*	-2.2	2.6	21.4*	21.5*
SMILES	NPR1 activator	proKLK7 act	GC-B act	HIF act	KLK7 act conf	EDANS-DABCYL int	others
COC[C@H]1O[C@]2(c3ccccc3)CO[C@H]1[C@@H](/C=C/c1ccccc1)C2	1.0	0.2	-4.5	nt	nt	nt
CC1(C)Cc2c(c(N3CCOCC3)nc3sc(-c4ccc(C(=O)O)o4)c(N)c23)CO1	16.9	46.1*	3.8	-0.3	22.1*	22.9*
COc1cccc(-c2cn3nc(C)c(C)nc3n2)c1	0.4	2.1	6.2	0.3	nt	nt
CN1C2=N[C@@H](c3ccc4c(c3)OCO4)CC(=O)N2/C(=C\c2ccccc2)[C@H]1c1ccccc1	-29.8	nt	-30.7	nt	nt	nt
CC(=O)Nc1ccc(-c2cc(C(=O)O)c3cc4ccccc4cc3n2)cc1	0.6	1.2	0.2	nt	nt	nt
COc1ccc(CCNC(=O)COC(=O)c2ccccc2NCCO)cc1OC	1.8	18.8*	0.9	-0.3	26.2*	33.6*
O=C1CC(c2ccc3ccccc3c2)N=C2N(Cc3ccc4c(c3)OCO4)C/C(=C/c3ccccc3)N12 (stereo not given)	-1.5	nt	-3.8	nt	nt	nt
Cc1cc(=O)oc2cc3c(cc12)OCO3	1.0	35.8*	5.1	0.0	66.5*	74.3*
COc1ccc2c(c1OC)C(=O)OC2CC(=O)c1ccc2c(c1)OCO2 (stereo not given)	3.4	17.7*	4.3	-0.4	11.6	11.6*
Cc1nn(CCc2nn[nH]n2)c2nc(C(F)(F)F)cc(C(F)(F)F)c12	3.1	30.0*	8.0	0.1	17.2*	12.1*	K7 EDANS ctr=>69.5
COC(=O)CSc1nnc(-c2cccs2)o1	-0.7	0.7	4.7	nt	nt	nt
NC(=O)COc1ccc2cc(-c3ccc(F)cc3)c(=O)oc2c1	7.4	32.5*	-9.7	2.4	-13.7	-63.5
CCCCC(=O)N[C@H]1CC[C@@]23CCCN2C(=O)CCC[C@H]3[C@H]1C	1.3	nt	-4.0	nt	nt	nt
COc1ccc(Cl)cc1C(=O)NN=C1CCCC1	-1.9	0.9	4.1	0.6	nt	nt
Cc1c(Cc2ccccc2)c(=O)oc2cc(OC(=O)c3ccccc3)ccc12	0.9	-1.2	6.0	0.6	nt	nt
CN1c2ccccc2-c2nc3ccccc3n2C1c1cccs1 (stereo not given)	-20.9	40.2*	-5.4	0.3	-12.1	-10.8
COc1ccc(O)c(C(c2c(C)[nH][nH]c2=O)c2c(C)[nH][nH]c2=O)c1	1.9	0.1	7.1	-0.8	nt	nt
CCc1ccccc1NC(=O)c1cc(C)nn1-c1ccccc1	3.0	-0.2	-0.2	nt	nt	nt
CC(C)(C)c1ccc(S(=O)(=O)N2CCC(C(=O)NCc3cccs3)CC2)cc1	1.6	0.3	4.5	nt	nt	nt
C[C@H]1[C@H](N(Cc2ccccc2)Cc2ccccc2)CC[C@@]23CCCN2C(=O)CCC[C@@H]13	-1.9	nt	-3.1	nt	nt	nt
CC[C@]12c3[nH]c4cc(-c5ccco5)ccc4c3CCN1C(=O)[C@@H](CC(=O)NCCCN(C)C)C[C@@H]2C(=O)N1CCN(C(=O)C2CC2)CC1	1.3	63.7*	1.9	nt	51.9*	66.2*
